Rows were chosen to be rich in hits. Some 6.9% of all compounds tested hit in one or more screens of this group.
IL1B secr inh – inflammasome signaling inhibition, IL-1 beta readout | THP-1 LPS/ATP IL-1B secretion, AlphaLISA, 16 h; active compounds read low | activity change, % at 57.5 µM | 360,000 tested, 4.7% active; in the data active = activity change below about -50%; inconclusive = mostly about -30% to -49%; also: % is scaled to controls: 0 for no effect and ±100 for the full control effect
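Secreted IL-1B measured by AlphaLISA bead assay after 16 h compound exposure of THP-1 cells; compounds (final up to 57.5 uM) added 1 h before LPS (250 ng/mL) and ATP (1.25 mM) stimulation; lower signal means less secretion.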
SW480 rerep – inducers of DNA re-replication in SW480 colon cancer cells; 340,000 tested, 1.8% active; SW480 DNA re-replication, Hoechst DNA content imaging, 48 h; Potency, µM (top dose mostly 46.1 µM), without a hit: at the highest dose re-replication activation, usual class: activators; also: potency is read from the fitted curve at half-maximal effect; % of control where 0% means no effect; nearly all actives have a fitted effect of over 55% in size
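Image-based read-out: total Hoechst fluorescence of nuclei (405 nm excitation, 500-530 nm emission), with hits raising the fraction of high-intensity nuclei. SW480 colon cells incubated 48 hr with compounds at 37 C.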
Vif-APOBEC3G blk – Vif-A3G binding inhibition; Potency, µM (series often up to 46.1 µM), for the others: at the top dose activity, negative = active, most hits filed as inhibitors; Q9HC16; HeLa A3G-eYFP + Vif (tagged APOBEC3G with the HIV-1 protein that degrades it), YFP fluorescence, overnight; AID 602310; 410,000 tested, 0.076% active; also: potency is read from the fitted curve at half-maximal effect; % is scaled to controls: 0 for no effect and ±100 for the full control effect; nearly all actives have a fitted effect of over 60% in size
Target sequence (Q9HC16 whole entry, looked up): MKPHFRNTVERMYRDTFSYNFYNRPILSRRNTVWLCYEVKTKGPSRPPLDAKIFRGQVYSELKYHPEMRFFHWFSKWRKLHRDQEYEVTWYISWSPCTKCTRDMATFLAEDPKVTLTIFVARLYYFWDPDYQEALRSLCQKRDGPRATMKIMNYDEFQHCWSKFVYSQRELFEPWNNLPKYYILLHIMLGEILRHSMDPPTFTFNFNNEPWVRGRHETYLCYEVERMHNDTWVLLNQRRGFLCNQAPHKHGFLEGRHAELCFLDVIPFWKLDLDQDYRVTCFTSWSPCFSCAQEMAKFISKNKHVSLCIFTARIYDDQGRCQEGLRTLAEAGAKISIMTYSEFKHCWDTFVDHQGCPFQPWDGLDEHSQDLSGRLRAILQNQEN
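Read-out is eYFP fluorescence (Ex 488/Em 500-530) from Vif-expressing HeLa A3G-eYFP cells; more signal means A3G escaped Vif-mediated degradation. Cells plated overnight, compound pinned in, incubated overnight at 37 deg C.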
Vif-A3F inh – blocks the Vif interaction with APOBEC3F | 390,000 tested, 0.2% active | AID 602313 | HeLa A3F-eYFP + Vif (tagged APOBEC3F with the HIV-1 protein that degrades it), YFP fluorescence increase | Potency, µM (top dose mostly 46.1 µM), inactives show at the top dose activity, negative = active; also: potency is read from the fitted curve at half-maximal effect; % of control where 0% means no effect; nearly all actives have a fitted effect of over 65% in size
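Fluorescence increase (Ex 488/Em 500-530) after overnight compound treatment at 37 deg C flags inhibition of Vif-driven A3F-eYFP loss in stable HeLa A3F-eYFP/Vif cells seeded overnight beforehand.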
Giardia kill – kills Giardia lamblia; 340,000 tested, 0.15% active; Giardia lamblia trophozoite viability; activity change, % at 7.66 µM, hits read low; in the data active = activity change below about -80%; inconclusive = between about -30% and that limit;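 also: parasites exposed to compound for two days anaerobically before the ATP read; % is scaled to controls: 0 for no effect and ±100 for the full control effect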
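Luminescent ATP signal served as the viability read-out, measured 15-30 min after adding ATP detection reagent to trophozoites that had been incubated with compounds for 48 hrs at 37 deg C anaerobically at 100 cells/well.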
MCF10A rereplic – DNA re-replication induction in MCF 10a cells | MCF 10A DNA re-replication, Hoechst nuclear intensity, 48 h | Potency, µM (highest dose often 46.1 µM), for inactives: at the top dose activity, positive = re-replication, actives largely listed as activators | 350,000 tested, 2.9% active; also: potency is read from the fitted curve at half-maximal effect; % of control where 0% means no effect; nearly all actives have a fitted effect of over 50% in size
* = called active by the depositor; [ ] = dose if it differs, or a comment. Unless noted, calls follow the shape of the dose curve; as a rule, active = well fitted curve in the direction sought with a large enough effect; inconclusive = small, poorly fitted or top-dose-only effect, or another doubt; inactive = no such curve, though single readings can be large; an effect the other way counts as inactive or inconclusive.

Screening CCOc1ccc(CN(C)CC(O)COC(c2ccc(OC)cc2)c2ccc(OC)cc2)cc1 (centres undefined) returned IL1B secr inh -59*, SW480 rerep inconclusive, Vif-APOBEC3G blk 1%, Vif-A3F inh 0%, Giardia kill -4 and MCF10A rereplic 18µM*.
Screening C/C(=N\Nc1nc(C)cc(-c2ccccc2)n1)c1cccc(N)c1 returned IL1B secr inh 5, SW480 rerep 1%, Vif-APOBEC3G blk 3%, Vif-A3F inh 4%, Giardia kill 18 and MCF10A rereplic 6%.
C[C@]12CC[C@@H]3c4ccc(O)cc4CC[C@H]3[C@@H]1C[C@@H](O)[C@@H]2O was read as IL1B secr inh 15, SW480 rerep 12%, Vif-APOBEC3G blk -6%, Vif-A3F inh 6%, Giardia kill 6 and MCF10A rereplic inconclusive.
Screening Cn1cnc2c(NCc3ccccc3)nc(Cl)nc21 returned Vif-APOBEC3G blk -8% and Giardia kill 7.
For CCc1c(C2(O)CCCCC2)[nH]c2cc(C(F)(F)F)ccc12 the results were IL1B secr inh 0, SW480 rerep 11%[9.22 µM], Vif-APOBEC3G blk -22%, Vif-A3F inh 10%, Giardia kill 1 and MCF10A rereplic inconclusive.
For CCCC12CN3CC(CCC)(CN(C1)C3c1ccccc1)C2=O (centres undefined) the results were Vif-APOBEC3G blk -1% and Vif-A3F inh -9%.
`CCc1cccc2c(C(=O)CCl)c[nH]c12` gave IL1B secr inh -95*, SW480 rerep inconclusive, Vif-APOBEC3G blk -8%, Vif-A3F inh -4%, Giardia kill -9 and MCF10A rereplic 23µM*.
Screening Cc1ccc(Cn2nnc3c(=O)n(CC(=O)NCc4ccccc4)cnc32)cc1 returned IL1B secr inh 82, SW480 rerep 9.2µM*, Vif-APOBEC3G blk inconclusive, Vif-A3F inh -3%, Giardia kill 18 and MCF10A rereplic 9.2µM*.
Clc1ccccc1N=C1NN=C(c2cccs2)CS1 was read as IL1B secr inh -77*, SW480 rerep 0%, Vif-APOBEC3G blk -1%, Vif-A3F inh 3%, Giardia kill 0 and MCF10A rereplic 10%.
Cn1c(SCc2ccc(Cl)cc2)nnc1-c1ccc(NC(=O)CCc2ccccc2)cc1 was read as Vif-APOBEC3G blk 0%.
Screening O=C(Nc1ccc(S(=O)(=O)N2CCOCC2)cc1)c1cc(-c2ccccc2O)n[nH]1 returned IL1B secr inh inconclusive, SW480 rerep 10%, Vif-APOBEC3G blk -8%, Vif-A3F inh -8%, Giardia kill 24 and MCF10A rereplic 16%.
`CC1CN(S(=O)(=O)c2ccc(C(=O)N(CCCN(C)C)c3nc4c(Cl)cccc4s3)cc2)CC(C)O1` (centres undefined) gave IL1B secr inh -54*, SW480 rerep -10%, Vif-APOBEC3G blk 1%, Vif-A3F inh -4%, Giardia kill 2 and MCF10A rereplic 7%.
`O=C(c1cnc(Cl)c(Cl)c1)N1CCN(S(=O)(=O)c2ccc3ccccc3c2)CC1` gave IL1B secr inh -102*, SW480 rerep 12%, Vif-APOBEC3G blk 0%, Vif-A3F inh -4%, Giardia kill 10 and MCF10A rereplic 92%.
Screening COc1ccc(C2NC(=O)c3ccccc3N2)cc1OC (centres undefined) returned IL1B secr inh 3, SW480 rerep -7%, Vif-APOBEC3G blk 1%, Vif-A3F inh 0%, Giardia kill -1 and MCF10A rereplic inconclusive.
For C=CCn1c(C)cc(C(=O)CSc2nc3ccccc3[nH]2)c1C the results were IL1B secr inh -65*, SW480 rerep -1%, Vif-APOBEC3G blk 0%, Vif-A3F inh -2%, Giardia kill -3 and MCF10A rereplic 20%.
Screening O=C(Nc1ccccc1O)c1cc(S(=O)(=O)N2CCCC2)ccc1Cl returned Vif-APOBEC3G blk 6% and Vif-A3F inh -3%.
`CCCc1cc(N2CCN(C(=O)c3ccco3)CC2)n2c(nc3ccccc32)c1C#N` gave IL1B secr inh -12, SW480 rerep inconclusive, Vif-APOBEC3G blk 0%, Vif-A3F inh -10%, Giardia kill -3 and MCF10A rereplic 21µM*.
`CC(Oc1ccc(F)cc1)C(=O)Nc1nc(-c2ccccn2)cs1` (centres undefined) gave IL1B secr inh -102*, SW480 rerep -13%, Vif-APOBEC3G blk 1%, Vif-A3F inh -24%, Giardia kill 6 and MCF10A rereplic 3.3µM*.
Screening CCOC(=O)[C@]12CCCC=C1N(CCC1=CCCCC1)C(=O)[C@H](CC(=O)NCCc1ccccc1OC)C2 returned IL1B secr inh -24.
Screening O=C(NC(=S)Nc1cccc(Cl)c1N1CCOCC1)c1cccs1 returned IL1B secr inh 2, SW480 rerep -5%, Vif-APOBEC3G blk 0%, Vif-A3F inh -7%, Giardia kill 7 and MCF10A rereplic -1%.
Cc1ccc(C)c(N2N=C(C(=O)Nc3ccccc3N3CCCC3)CCC2=O)c1 was read as IL1B secr inh inactive, SW480 rerep inconclusive, Vif-APOBEC3G blk -3%, Vif-A3F inh -17%, Giardia kill 12 and MCF10A rereplic 21µM*.
For Cc1cccc(/C=N/Nc2cc(N3CCOCC3)nc(N3CCOCC3)n2)c1 the results were IL1B secr inh -78*, SW480 rerep 2.1µM*, Vif-APOBEC3G blk -17%, Vif-A3F inh -7%, Giardia kill 31 and MCF10A rereplic inconclusive.
Screening CS(=O)(=O)N1CCc2cc(C(=O)Nc3cccc(F)c3)ccc21 returned Vif-APOBEC3G blk 0% and Vif-A3F inh -3%.
